# Experimental data from the supplement of paper PMC11732987, “Enantioselective OTUD7B fragment discovery through chemoproteomics screening and high-throughput optimisation” (Communications Chemistry, 2025).
# Unmarked numbers belong to inactive results.
# What was measured:
# Experiment in all cases: log2 ratio of Biotin-Ahx-Ub-VS probe labelling (fragment/DMSO); higher = less target engagement (more negative = stronger competition), active = hit call of the paper (q ≤ 0.05, log2 ratio ≤ -1)
# Details in all cases: compound concentration: 200 uM; treatment time: 3 h
# OTUD6B = biological target: T1, OTUD6B (UniProt Q8N6M0)
# T1 sequence (whole entry): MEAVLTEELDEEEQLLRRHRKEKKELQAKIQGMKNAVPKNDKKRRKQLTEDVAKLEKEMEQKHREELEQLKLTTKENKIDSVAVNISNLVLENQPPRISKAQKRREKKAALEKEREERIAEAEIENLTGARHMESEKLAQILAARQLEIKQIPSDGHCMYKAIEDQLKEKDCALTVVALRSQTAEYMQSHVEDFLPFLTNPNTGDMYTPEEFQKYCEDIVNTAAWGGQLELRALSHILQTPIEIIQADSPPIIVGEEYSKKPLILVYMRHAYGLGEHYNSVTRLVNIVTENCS
# Summary of the method: (§1)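 The table lists average log2 ratios of fragment over vehicle, from an unpaired t-test on global-median-normalised Spectronaut label-free quantities. Proteins with ≥2 unique peptides were used. Samples were HEK293T lysate (495 µg) treated in triplicate with fragment at 200 µM or vehicle for 3 h, then with Biotin-Ahx-Ub-VS (0.5 µM final) for 1 h, with labelled DUBs NeutrAvidin-enriched and run by diaPASEF LC-MS/MS.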
# OTUD7B = biological target: T2, OTUD7B (UniProt Q6GQQ9)
# T2 sequence (whole entry): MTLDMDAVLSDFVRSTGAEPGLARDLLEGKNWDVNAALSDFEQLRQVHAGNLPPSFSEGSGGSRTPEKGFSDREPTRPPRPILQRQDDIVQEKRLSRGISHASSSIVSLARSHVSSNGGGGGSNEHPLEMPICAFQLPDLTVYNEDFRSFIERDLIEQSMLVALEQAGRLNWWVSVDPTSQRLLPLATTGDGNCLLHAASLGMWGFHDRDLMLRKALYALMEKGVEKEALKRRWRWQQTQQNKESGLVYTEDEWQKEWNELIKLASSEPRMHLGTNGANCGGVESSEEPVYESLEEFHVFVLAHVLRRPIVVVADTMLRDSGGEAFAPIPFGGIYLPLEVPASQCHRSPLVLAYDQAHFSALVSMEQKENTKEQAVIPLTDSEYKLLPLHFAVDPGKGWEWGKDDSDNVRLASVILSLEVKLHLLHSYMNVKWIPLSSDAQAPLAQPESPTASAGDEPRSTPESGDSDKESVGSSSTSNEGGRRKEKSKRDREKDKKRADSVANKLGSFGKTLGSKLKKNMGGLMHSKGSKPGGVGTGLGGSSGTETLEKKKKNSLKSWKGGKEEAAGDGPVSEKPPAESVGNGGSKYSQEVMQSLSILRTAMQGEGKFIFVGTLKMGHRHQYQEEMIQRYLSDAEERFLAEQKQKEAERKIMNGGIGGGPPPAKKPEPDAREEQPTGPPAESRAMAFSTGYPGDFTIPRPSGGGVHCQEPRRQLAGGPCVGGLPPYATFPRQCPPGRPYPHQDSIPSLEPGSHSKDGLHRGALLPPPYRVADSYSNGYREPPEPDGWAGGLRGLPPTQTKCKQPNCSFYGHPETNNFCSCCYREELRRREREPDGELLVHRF
# Summary of the method: as §1
# PRPF8 = PRPF8 (UniProt Q6P2Q9)
# Summary of the method: as §1
# PSMD7 = biological target: T3, PSMD7 (UniProt P51665)
# T3 sequence (whole entry): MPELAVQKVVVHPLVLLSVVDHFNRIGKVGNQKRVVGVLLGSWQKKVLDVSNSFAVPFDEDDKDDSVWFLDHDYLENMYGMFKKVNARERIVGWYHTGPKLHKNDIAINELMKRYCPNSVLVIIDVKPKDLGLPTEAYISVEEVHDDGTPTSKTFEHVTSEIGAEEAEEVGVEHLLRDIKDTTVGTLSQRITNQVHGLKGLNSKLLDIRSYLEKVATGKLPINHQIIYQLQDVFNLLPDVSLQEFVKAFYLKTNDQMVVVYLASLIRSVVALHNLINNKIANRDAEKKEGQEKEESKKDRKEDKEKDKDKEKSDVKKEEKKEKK
# Summary of the method: as §1
# UCHL1 = UCHL1 (UniProt P09936)
# Summary of the method: as §1
# UCHL3 = biological target: T4, UCHL3 (UniProt P15374)
# T4 sequence (whole entry): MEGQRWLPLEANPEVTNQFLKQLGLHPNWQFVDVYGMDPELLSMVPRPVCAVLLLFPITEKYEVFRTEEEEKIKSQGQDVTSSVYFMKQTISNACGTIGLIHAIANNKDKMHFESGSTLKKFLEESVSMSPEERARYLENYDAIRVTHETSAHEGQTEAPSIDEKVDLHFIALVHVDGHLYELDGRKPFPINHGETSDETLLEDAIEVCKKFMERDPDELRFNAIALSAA
# Summary of the method: as §1
# UCHL5 = biological target: T5, UCHL5 (UniProt Q9Y5K5)
# T5 sequence (whole entry): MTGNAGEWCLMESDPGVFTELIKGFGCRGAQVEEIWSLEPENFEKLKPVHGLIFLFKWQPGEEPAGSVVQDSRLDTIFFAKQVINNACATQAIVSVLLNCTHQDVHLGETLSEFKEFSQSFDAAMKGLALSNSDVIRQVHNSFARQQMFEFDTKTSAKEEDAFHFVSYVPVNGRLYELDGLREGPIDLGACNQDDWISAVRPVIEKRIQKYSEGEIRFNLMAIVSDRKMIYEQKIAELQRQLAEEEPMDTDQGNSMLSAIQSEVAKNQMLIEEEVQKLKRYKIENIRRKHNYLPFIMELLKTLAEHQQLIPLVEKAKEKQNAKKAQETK
# Summary of the method: as §1
# USP10 = USP10 (UniProt Q14694)
# Summary of the method: as §1
# USP15 = biological target: T6, USP15 (UniProt Q9Y4E8)
# T6 sequence (whole entry): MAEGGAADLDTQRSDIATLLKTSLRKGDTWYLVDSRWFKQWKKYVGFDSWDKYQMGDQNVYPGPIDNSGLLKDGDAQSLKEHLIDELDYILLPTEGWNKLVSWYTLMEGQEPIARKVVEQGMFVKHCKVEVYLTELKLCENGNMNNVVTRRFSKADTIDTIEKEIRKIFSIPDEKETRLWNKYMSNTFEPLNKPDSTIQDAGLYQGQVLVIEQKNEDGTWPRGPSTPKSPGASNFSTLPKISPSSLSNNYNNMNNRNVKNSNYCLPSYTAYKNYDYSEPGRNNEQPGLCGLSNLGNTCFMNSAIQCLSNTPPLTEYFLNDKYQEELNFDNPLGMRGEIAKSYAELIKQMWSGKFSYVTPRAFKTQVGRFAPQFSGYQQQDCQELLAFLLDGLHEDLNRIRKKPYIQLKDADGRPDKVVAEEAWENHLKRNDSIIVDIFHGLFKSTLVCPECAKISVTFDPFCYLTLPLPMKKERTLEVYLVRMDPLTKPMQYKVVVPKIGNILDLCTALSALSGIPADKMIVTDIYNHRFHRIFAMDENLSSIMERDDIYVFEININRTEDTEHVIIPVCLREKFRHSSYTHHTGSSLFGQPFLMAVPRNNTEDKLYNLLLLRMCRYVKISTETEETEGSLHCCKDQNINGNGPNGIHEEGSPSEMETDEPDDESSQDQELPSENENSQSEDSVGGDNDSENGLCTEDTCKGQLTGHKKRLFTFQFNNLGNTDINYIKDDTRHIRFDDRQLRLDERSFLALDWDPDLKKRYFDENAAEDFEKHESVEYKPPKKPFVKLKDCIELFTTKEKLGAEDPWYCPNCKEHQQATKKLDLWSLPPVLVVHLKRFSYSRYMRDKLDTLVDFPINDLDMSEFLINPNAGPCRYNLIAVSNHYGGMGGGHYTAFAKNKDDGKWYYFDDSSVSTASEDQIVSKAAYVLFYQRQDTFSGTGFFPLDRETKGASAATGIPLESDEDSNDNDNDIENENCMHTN
# Summary of the method: as §1
# USP16 = USP16 (UniProt Q9Y5T5)
# Summary of the method: as §1
# UCHL1, sequence (P09936 whole entry, looked up): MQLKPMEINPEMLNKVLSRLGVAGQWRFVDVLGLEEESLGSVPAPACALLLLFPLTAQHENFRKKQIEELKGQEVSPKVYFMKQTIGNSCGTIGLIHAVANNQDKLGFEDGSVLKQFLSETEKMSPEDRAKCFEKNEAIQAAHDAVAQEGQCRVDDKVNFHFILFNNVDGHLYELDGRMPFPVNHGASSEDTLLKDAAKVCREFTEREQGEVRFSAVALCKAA
# USP16, sequence (Q9Y5T5 whole entry, looked up): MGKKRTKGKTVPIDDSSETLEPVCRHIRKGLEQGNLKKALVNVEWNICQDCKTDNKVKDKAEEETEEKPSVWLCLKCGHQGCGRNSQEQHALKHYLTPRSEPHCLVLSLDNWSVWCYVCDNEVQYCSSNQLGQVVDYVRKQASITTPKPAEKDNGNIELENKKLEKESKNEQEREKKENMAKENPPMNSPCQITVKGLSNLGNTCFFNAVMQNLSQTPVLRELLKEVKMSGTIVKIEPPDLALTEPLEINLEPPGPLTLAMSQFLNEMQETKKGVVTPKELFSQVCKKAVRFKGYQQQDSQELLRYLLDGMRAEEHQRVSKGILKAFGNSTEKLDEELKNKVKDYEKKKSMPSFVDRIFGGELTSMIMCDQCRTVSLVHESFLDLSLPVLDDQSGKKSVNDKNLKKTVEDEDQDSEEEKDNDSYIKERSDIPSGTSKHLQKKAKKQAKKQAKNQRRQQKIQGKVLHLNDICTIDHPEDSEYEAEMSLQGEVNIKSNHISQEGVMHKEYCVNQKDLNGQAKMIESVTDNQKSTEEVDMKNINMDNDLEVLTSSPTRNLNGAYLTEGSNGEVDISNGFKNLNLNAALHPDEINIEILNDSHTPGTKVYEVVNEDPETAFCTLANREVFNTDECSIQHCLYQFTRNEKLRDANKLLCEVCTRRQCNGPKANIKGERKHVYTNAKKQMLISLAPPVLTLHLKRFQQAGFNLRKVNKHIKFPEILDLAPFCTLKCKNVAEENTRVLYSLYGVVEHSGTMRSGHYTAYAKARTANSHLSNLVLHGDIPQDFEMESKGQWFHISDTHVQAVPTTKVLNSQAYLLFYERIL
# USP10, sequence (Q14694 whole entry): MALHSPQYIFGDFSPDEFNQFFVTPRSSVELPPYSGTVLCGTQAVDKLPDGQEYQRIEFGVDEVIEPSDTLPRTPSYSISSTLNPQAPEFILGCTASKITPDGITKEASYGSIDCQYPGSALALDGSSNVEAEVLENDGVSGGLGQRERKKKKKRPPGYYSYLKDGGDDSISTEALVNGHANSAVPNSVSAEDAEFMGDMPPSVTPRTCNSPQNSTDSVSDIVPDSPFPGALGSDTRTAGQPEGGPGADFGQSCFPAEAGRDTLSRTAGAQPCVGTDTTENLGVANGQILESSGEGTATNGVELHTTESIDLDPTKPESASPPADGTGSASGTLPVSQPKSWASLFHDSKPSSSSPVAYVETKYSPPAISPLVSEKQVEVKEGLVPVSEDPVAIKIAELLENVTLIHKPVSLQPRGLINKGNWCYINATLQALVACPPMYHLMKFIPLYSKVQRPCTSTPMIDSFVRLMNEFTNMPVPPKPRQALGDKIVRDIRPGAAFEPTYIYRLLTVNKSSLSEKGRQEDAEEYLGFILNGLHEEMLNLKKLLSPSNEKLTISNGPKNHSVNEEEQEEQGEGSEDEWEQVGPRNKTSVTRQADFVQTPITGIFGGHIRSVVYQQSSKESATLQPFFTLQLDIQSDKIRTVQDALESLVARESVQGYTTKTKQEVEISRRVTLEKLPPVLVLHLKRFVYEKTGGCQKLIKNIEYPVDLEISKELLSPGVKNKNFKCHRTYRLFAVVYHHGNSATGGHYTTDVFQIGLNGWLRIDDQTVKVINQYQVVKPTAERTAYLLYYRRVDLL
smiles,measurement,setting,value
Cc1cc(C(=O)NC2CCN(C(=O)CCl)CC2)no1,log2 ratio of Biotin-Ahx-Ub-VS probe labelling,OTUD6B,-0.173
same,log2 ratio of Biotin-Ahx-Ub-VS probe labelling,OTUD7B,-0.263
same,log2 ratio of Biotin-Ahx-Ub-VS probe labelling,PRPF8,-0.0374
same,log2 ratio of Biotin-Ahx-Ub-VS probe labelling,PSMD7,-0.0768
same,log2 ratio of Biotin-Ahx-Ub-VS probe labelling,UCHL1,-1.58 (active)
same,log2 ratio of Biotin-Ahx-Ub-VS probe labelling,UCHL3,0.336
same,log2 ratio of Biotin-Ahx-Ub-VS probe labelling,UCHL5,-0.135
same,log2 ratio of Biotin-Ahx-Ub-VS probe labelling,USP10,-0.197
same,log2 ratio of Biotin-Ahx-Ub-VS probe labelling,USP15,-0.252
same,log2 ratio of Biotin-Ahx-Ub-VS probe labelling,USP16,0.021
